# Only a sample is shown.
# aSyn UTR act: Activators working through SNCA 5'UTR binding (MLPCN) | activity score, % (tested at 7.5 µM), hits read low | alpha-synuclein 5'UTR reporter, activators screen | 300,000 compounds, 7.1% hits; in the data active = activity score below about -60%
# Hits are given with their value; i = inactive.
SMILES,aSyn UTR act
Cc1cc(-c2nnc(-c3cccc(Cl)c3)o2)no1,-171
COc1cccc(N2CCN(C3C4CC5CC(C4)CC3C5)CC2)c1 (stereo unspecified),-95
Oc1ccccc1CNc1ccc(Br)cn1,-300
COCCN(CCOC)S(=O)(=O)c1ccc(C(=O)Nc2sc3c(c2C(N)=O)CCCCC3)cc1,-107
CCc1sc(C(=O)Nc2cccnc2)cc1Br,-110
Cc1ccc2nc(/C(C#N)=C/c3ccc(O)c(O)c3)[nH]c2c1,-221.6
N#Cc1cn(-c2ccccc2)nc1C(=O)c1ccccc1,-192
Cc1ccc(C(=O)Nc2ccc3c(c2)OCO3)cc1NC(=O)c1ccco1,-71
COc1ccccc1/C=C/C(=O)c1ccccc1,-155
CSc1ncccc1C(=O)OCc1ccccc1,-66.3
COc1ccc(-c2nn(-c3ccccc3)cc2/C=N/NC(N)=S)cc1OC,i
COc1ccccc1C(=O)NNC(=O)c1ccc(F)cc1,-92
O=C(Cn1cnc2ccccc2c1=O)c1ccc2c(c1)OCCO2,-129.8
O=C(Nc1nnc(S(=O)(=O)N2CCCCCC2)s1)c1ccccc1,-65
O=C(c1cccc([N+](=O)[O-])c1)n1nc(-c2ccccc2)nc1NCc1ccccc1,-68
O=C(NCc1ccco1)c1ccc(COc2cc(Cl)ccc2Cl)cc1,-95
N#Cc1cc2c(nc1SCC(=O)Nc1sc3c(c1C#N)CCC3)CCCC2,-240
COC(=O)c1c(NC(=O)c2cccnc2)sc(C(=O)N(C)C)c1C,-83.7
CC1CCCN(C(=S)NCCc2ccccc2)C1 (stereo unspecified),-101.7
COc1ccc(-c2nnc(SCc3nc4ccccc4s3)n2C(C)C)cc1,-106.8
CCOC(=O)c1ccc(NC(=O)C2CC3CCC2C3)cc1 (stereo unspecified),-128
CC(C)(C)c1ccc(OCCCC(=O)N2CCOCC2)cc1,-104
CCNc1oc(COc2cccc(C)c2)nc1C#N,-95
O=C(/C=C/c1ccc(Cl)cc1Cl)Nc1ccncc1,-279.5
O=C(Cn1ncc(N2CCOCC2)c(Br)c1=O)c1ccc(Cl)cc1,-111
SMILES,aSyn UTR act
O=S(=O)(c1ccc(Cl)c(Cl)c1)c1snnc1-c1ccccc1,i
CN(C)S(=O)(=O)c1cccc(NC(=O)c2ccc3c(c2)OCCO3)c1,-119
CN(C)/C=C/C(=O)/C=C/c1ccc(Cl)cc1,-180
O=C(CC(=O)c1ccccc1)Nc1ccccn1,-130
N#C/C(=C\c1ccccn1)c1nc2ccccc2s1,-74
N#Cc1ccsc1NC(=O)COC(=O)c1ccc2ccccc2c1,-203.3
N#CCSc1ccc2nc(-c3ccccc3)cn2n1,-103.7
O=C(CSc1nnc(-c2cccnc2)o1)Nc1cccc(Cl)c1,-119
O=[N+]([O-])c1ccccc1N/N=C/c1ccccc1,-231.0
COC(=O)c1ccc(NC(=O)c2cc3sccc3n2C)cc1,-79
O=C(Nc1nccs1)c1cc2c(s1)CCCCC2,i
CCOc1ccc2oc(C(=O)NC(C)(C)CC)c(C)c2c1,-118
O=C(CCNC(=O)c1ccc(Cl)cc1)NCCC1=CCCCC1,-124
COC(=O)/C(=C\C(=O)c1ccccc1)Nc1cccc(C(F)(F)F)c1,-185
NC(=O)C1CCN(c2ccc3c(c2)S(=O)(=O)c2ccccc2C3=O)CC1,-63.5
Cn1c(SCc2ccccc2F)nnc1-c1cnccn1,-187
c1ccc2[nH]c(SCC3CCCCO3)nc2c1 (stereo unspecified),-76
CCCc1ccc(Oc2cc(Cl)nc(N)n2)cc1,-149
CNC(=O)/C(C#N)=C/c1ccc(-c2ccc(Cl)cc2)o1,-125
N/C(=N\OC(=O)c1ccc(F)cc1)c1ccc(Br)cc1,-143
c1ccc2c(c1)CC(N1CCCCC1)c1ccccc1S2 (stereo unspecified),i
Cc1ccc2oc(-c3ccc(NC(=O)c4ccc5c(c4)OCO5)cc3)nc2c1,-105
c1ccc2[nH]c(SCc3cscn3)nc2c1,-104
Cc1ccccc1NC(=O)c1onc2c1CCCC2,-131
O=C(c1ccc(COc2ccccc2Br)cc1)N1CCCCC1,-77.4
SMILES,aSyn UTR act
O=c1c2cc(-c3ccccc3)sc2ncn1-n1cccc1,-255
C/C(=N\Nc1ccc(Cl)cc1)c1ccccn1,-137.9
O=C(OCc1ccccn1)c1ccc(COc2ccc3ccccc3c2)o1,-104.2
CCc1ccc(NC(=O)c2cnn(-c3ccccc3)c2C)cc1,-82.9
O=C(NCCc1ccccc1)c1n[nH]c2ccccc12,-144
COCCN(C(=O)c1ccccc1F)c1nc(-c2ccc(OC)cc2)cs1,-73
Cc1c(C(=O)N(C)c2cccc(Cl)c2)cnn1-c1ccccc1,-103.9
O=C(Nc1cc(Cl)ccc1O)c1cc(-c2ccco2)on1,-233
O=C(NNC(=S)NC1CCCCC1)c1ccc2c(c1)OCO2,-78
CCOC(=O)c1sc(NC(=O)c2cccnc2)nc1C,-100
O=C(Nc1ccc2ccccc2c1)c1cccnc1,-161
Cn1c(CN2CCCC2)nc2cc(NC(=O)c3cccs3)ccc21,-76
COc1cc(/C=N/NC(=O)c2ccccc2O)ccc1OCC(=O)Nc1ccccc1,-140.0
Cc1ccc(NC(=O)NCc2c(C)nn(C)c2C)cc1Cl,-157
Cc1ccn2cc(-c3cccc(NC(=O)C(C)C)c3)nc2c1,-107
O=C(Nc1ccc2c(c1)CCC2)Nc1ccc2c(c1)OCO2,-111
